High-throughput results as filed in PubChem.
Rows were chosen to be rich in hits. Some 1.8% of all compounds tested hit in one or more screens of this group.
A-T KAP1 phos: candidate therapy for ataxia-telangiectasia; Potency, µM (highest dose often 57.5 µM), for the others: top-dose activation, hits mostly activators; F2112 A-T fibroblasts, KAP-1 phosphorylation AlphaLISA; neocarzinostatin DNA damage 30 min before lysis; AID 485349; 320,000 tested, 0.19% active; also: potency is read from the fitted curve at half-maximal effect; % of control where 0% means no effect; nearly all actives have a fitted effect of over 45% in size
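ATM-like activity read as KAP-1 phosphorylation via AlphaLISA donor/acceptor antibody pairs after lysis and 6 hr at 25C. Cells were ATM-null patient fibroblasts (F2112, hTERT), dosed 60 min, then exposed to the DSB inducer NCS for 30 min.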
KCNH2 3.1 inh: inhibitors of human KCNH2 3.1 potassium channel isoform; U2OS KCNH2 3.1, thallium flux FluxOr; active compounds read low; activity change, % (tested at about 1.8 µM); 340,000 tested, 0.95% active;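 active = maximum activity change below -70%; inconclusive = maximum activity change from -70% to -50%; inactive = maximum activity change above -50%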;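 also: thallium influx rate constant from kinetic fluorescence after stimulation buffer; % is scaled to controls: 0 for no effect and ±100 for the full control effect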
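FluxOr-based Tl+ influx in U2OS cells transduced with KCNH2 3.1 virus; rate constants normalized to DMSO controls.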
12-LOX inh: ALOX12 (human) lipoxygenase inhibition. purified 12hLO, xylenol orange hydroperoxide absorbance. Potency, µM (series often up to 108 µM), for inactives: top-dose activity change, negative = inhibition, hits mostly inhibitors. 580,000 tested, 1.1% active. AID 1671190; also: potency is read from the fitted curve at half-maximal effect; % is scaled to controls: 0 for no effect and ±100 for the full control effect
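Purified human 12hLO at 150 nM in 25 mM Hepes, 0.01% Triton X-100, pH 7.0, preincubated 15 min at room temperature with compound. Reaction started with 40 uM arachidonic acid, 30 min at room temperature. Hydroperoxide measured by Fe-xylenol orange, 573/405 nm absorbance ratio.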
hERG WT inh: blocks the wildtype human KCNH2 potassium channel; Q12809; U2OS, BacMam KCNH2, thallium flux FluxOr; active compounds read low; activity change, % at 1.84 µM; 340,000 tested, 0.37% active; AID 720551;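 active = maximum activity change below -70%; inconclusive = maximum activity change between -70% and -50%; inactive = maximum activity change above -50%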; also: % is scaled to controls: 0 for no effect and ±100 for the full control effect
Target sequence (Q12809 whole entry, looked up): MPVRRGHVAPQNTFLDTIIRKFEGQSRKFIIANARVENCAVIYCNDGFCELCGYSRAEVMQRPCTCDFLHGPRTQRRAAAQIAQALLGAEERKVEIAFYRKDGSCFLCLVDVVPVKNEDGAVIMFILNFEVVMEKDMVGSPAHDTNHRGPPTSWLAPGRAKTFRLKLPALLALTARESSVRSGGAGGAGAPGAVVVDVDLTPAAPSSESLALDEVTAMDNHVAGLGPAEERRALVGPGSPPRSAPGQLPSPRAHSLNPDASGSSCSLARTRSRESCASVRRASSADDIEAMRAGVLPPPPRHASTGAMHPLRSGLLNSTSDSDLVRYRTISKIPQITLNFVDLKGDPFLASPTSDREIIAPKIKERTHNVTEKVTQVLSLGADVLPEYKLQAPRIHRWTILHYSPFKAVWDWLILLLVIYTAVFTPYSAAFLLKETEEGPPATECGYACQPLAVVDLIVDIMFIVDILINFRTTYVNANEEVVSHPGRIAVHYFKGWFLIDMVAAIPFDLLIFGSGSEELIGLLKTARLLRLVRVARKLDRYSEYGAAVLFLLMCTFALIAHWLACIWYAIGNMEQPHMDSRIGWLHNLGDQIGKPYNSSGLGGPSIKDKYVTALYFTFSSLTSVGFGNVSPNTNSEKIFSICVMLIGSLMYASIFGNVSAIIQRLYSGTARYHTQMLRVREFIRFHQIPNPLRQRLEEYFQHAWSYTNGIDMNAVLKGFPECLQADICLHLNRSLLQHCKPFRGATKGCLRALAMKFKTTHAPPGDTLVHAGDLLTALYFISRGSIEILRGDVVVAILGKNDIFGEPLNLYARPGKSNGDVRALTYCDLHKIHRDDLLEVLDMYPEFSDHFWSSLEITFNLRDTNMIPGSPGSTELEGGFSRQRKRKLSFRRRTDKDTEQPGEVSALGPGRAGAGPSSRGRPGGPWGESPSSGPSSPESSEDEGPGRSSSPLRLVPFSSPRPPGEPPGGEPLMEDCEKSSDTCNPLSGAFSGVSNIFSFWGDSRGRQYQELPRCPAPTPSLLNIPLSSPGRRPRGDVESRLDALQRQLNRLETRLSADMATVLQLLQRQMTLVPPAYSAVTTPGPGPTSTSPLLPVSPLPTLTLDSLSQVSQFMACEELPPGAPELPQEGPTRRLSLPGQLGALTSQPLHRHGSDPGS
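U2OS cells were transduced with wild-type KCNH2 virus (2.03 x 10^8 / mL) for 4 h at room temperature, then cultured overnight at 37 C. Thallium flux was read with FluxOr dye. Rate constants were normalized to DMSO controls.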
* marks the source's active call; other numbers are inactive results; u = inconclusive; x = no result given; ! = not confirmed by another sample; [ ] = dose if it differs, or a comment. Unless noted, calls follow the shape of the dose curve; as a rule, active = well fitted curve in the direction sought with a large enough effect; inconclusive = small, poorly fitted or top-dose-only effect, or another doubt; inactive = no such curve, though single readings can be large; an effect the other way counts as inactive or inconclusive.

SMILES	A-T KAP1 phos	KCNH2 3.1 inh	12-LOX inh	hERG WT inh
O=S(=O)(Nc1ccc(O)c(Sc2nc3ccccc3s2)c1)c1cc(Cl)ccc1Cl	x	x	10µM*	x
Clc1cccc(-c2noc(-c3ccc[nH]3)n2)c1	x	x	45µM*	x
CN(C)c1ccc(-c2nnn(Cc3ccccc3Br)n2)cc1	8%	-93*	19%	-31
Cc1cc(C(=O)Nc2cccc(-c3nnc4n3CCCC4)c2)n[nH]1	x	x	62%	x
CC1CCc2sc(C(=O)NC3CCCCC3)cc2C1 (stereo unspecified)	1%	4	496%	8
COc1cccc(Nc2nc(-c3ccccc3)no2)c1	x	x	40µM*	x
Cc1ccc(-n2c(COc3cccc(C)c3)n[nH]c2=S)cc1	-4%	4	u	3
COc1ccc(C2NC(=S)NC3=C2CCc2ccccc23)cc1 (stereo unspecified)	x	x	40µM*	x
CCOc1nc(Nc2ccc(OC)c(Cl)c2)nc(N2CCN(c3ccc(OC)cc3)CC2)n1	-2%	-109*	109%	3
O=C(Cc1cccc(C(F)(F)F)c1)NC1(c2ccccc2)CCC1	x	x	35µM*	x
CC(Cc1ccccc1)=NNS(=O)(=O)c1ccc([N+](=O)[O-])cc1	x	-9	20µM*	-7
Cc1ccc(O)c(C(=O)/C=C/c2ccc3c(c2)OCCCO3)c1	16µM*	12	23%	-3
CCN(CC)C(=O)c1cc2c(=O)n3ccccc3nc2s1	12%	-3	-13%	-13
C=CCOC(=O)Cn1cnc2c1c(=O)n(C)c(=O)n2C	x	x	-48%	x
O=C(/C=C/c1ccc(F)cc1)NCCCN1CCN(CCCNC(=O)/C=C/c2ccc(F)cc2)CC1	-5%	-92*	-8%	-43
CC(=O)NNC(=S)Nc1ccc(Br)cc1Cl	x	x	10%	x
Cc1ccc(CCNC(=O)C2CC(c3cccc(F)c3)=NO2)cc1 (stereo unspecified)	14µM*	-11	10%	-21
Cc1cccc(OCc2n[nH]c(=S)n2-c2ccccc2)c1	2%	25	35µM*	2
O=C(NCC1CCCO1)c1cncc(Br)c1 (stereo unspecified)	-5%	-145*	-23%	-16
COC(=O)C1=C(C(=O)OC)[C@@H]2Nc3ccccc3[C@@]23C[C@@H](C(=O)OC)N(C(=O)c2cccs2)C3=N1	x	6	-1%	5
CCN(CC(=O)Nc1ccc(NC(C)=O)cc1)C(=O)CSCC(=O)Nc1ccc(C)cc1	5%	-4	-8%	4
Cc1cc(=O)[nH]c(SCC(=O)NCC2CCCO2)n1 (stereo unspecified)	-15%	-20	2%	-235*
O=C(CCC(=O)N1CCOc2ccc(Cl)cc21)NCCCN1CCC(Cc2ccccc2)CC1	7%	-80*	-13%	-44
O=C(N/C=C/c1ccco1)NCc1ccccc1	2%	-7	u	-18
COc1ccc2oc(=O)c(/C(C)=N/Nc3ccccc3)cc2c1	-7%	7	32µM*	x
SMILES	A-T KAP1 phos	KCNH2 3.1 inh	12-LOX inh	hERG WT inh
O=C1NN(c2ccccc2)C(=O)C2C3C=CC(C4CC34)C12 (stereo unspecified)	1%	14	-2%[57.4 µM]	-147*
C=CCNc1nc(C(=O)OCC(=O)c2cc(C)n(C3CC3)c2C)cs1	x	x	137%	x
CCN1CCc2nc3ccccc3c(C(=O)Nc3ccc(F)cc3)c2C1	2%	-83*	-21%	u
COc1ccc(CCNC(=O)COc2ncnc3cc([N+](=O)[O-])ccc23)cc1	6%	-107*	-8%	1
Cc1ccc(-n2c(=O)c3cccnc3n2CC(=O)Nc2cccc(Cl)c2)cc1C	x	x	-5%	x
CCOc1ccc2cc(C3CC(c4ccco4)=NN3S(=O)(=O)c3ccccc3)c(Cl)nc2c1 (stereo unspecified)	14%	-18	-12%	8
O=C(N/N=C/c1cc(-c2ccccc2)sc1Cl)c1ccccc1	x	x	4%	x
CS(=O)(=O)N1N=C(c2ccc(Cl)cc2)CC1c1ccccc1 (stereo unspecified)	x	x	7%	x
CCCCCC(O)(c1ccccc1)C(CN1CCOCC1)c1ccccc1 (stereo unspecified)	32µM*	-16	u	-6
CCNC(=S)N(Cc1c(C)noc1C)c1ccccc1	-5%	7	-13%	-8
COc1cccc(C2C(=O)c3ccccc3C2=O)c1	0%	5	u	0
COc1ccc(S(=O)(=O)N2CCC(C(=O)NCCC(=O)NCc3cccnc3)CC2)cc1	x	-9	-1%	-74*
Cn1nc(N2CCC(NC(=O)c3ncccn3)CC2)ccc1=O	x	x	11%	x
COc1ccc(C(=O)N2CCn3c(nnc3[C@@H]3C[C@@H](O)CN3C(C)C)C2)c(OC)c1	x	x	8%	x
COc1ccc(CNC(=O)COC(=O)c2cc(-c3ccco3)nc3ccccc23)cc1	0%	x	x	x
O=C(C1CCN(CC2CC=CCC2)CC1)N(CCc1ccccc1)Cc1ccccc1 (stereo unspecified)	2%	x	u	-4
CCOC(=O)c1ccc(NC(=O)Cn2c(-c3cnccn3)nc(C)c(C)c2=O)cc1	x	x	44%	x
Cc1ccccc1CC(=O)N1CCC2(CC1)NC(=O)N(c1ccccc1)N2	x	x	1.3µM*	x
Cc1ccccc1C(=O)NNC(=S)NC(=O)c1ccc(Cl)cc1Cl	-1%	3	u	-8
O=C1CC2(CCCCC2)CC(=O)N1CCc1ccccc1	x	15	2%	4
O=C(CCc1nc(-c2ccccc2)no1)NCCc1ccccc1	-1%	-90*	x	-1
O=C(COc1ccccc1)Nc1ccc(-c2nnc3n2CCCC3)cc1	x	x	28µM*	x
Cn1cccc1CN1CCC2(CC1)Cc1ccccc1NC2=O	x	x	4%[176 µM]	x
Cc1ccc(-c2csc(NS(=O)(=O)c3cccc(F)c3)n2)o1	-1%	-5	16µM*	-10
CCCCn1c(-c2csc(CC)c2)n[nH]c1=S	-5%	1	50µM*	0
SMILES	A-T KAP1 phos	KCNH2 3.1 inh	12-LOX inh	hERG WT inh
Cc1ccc(OCC(O)CN2CCN(CC(O)COc3ccc(C)cc3)CC2)cc1 (stereo unspecified)	3%	u	-25%	-9
Cc1ccc(C(=O)OCC(=O)N(CCC#N)c2cccc(C(F)(F)F)c2)cc1[N+](=O)[O-]	x	x	-58%	x
COc1ccc2c(C)c(CCC(=O)N3CCOCC3)c(=O)oc2c1C	x	x	-2%	x
S=C(NCc1ccco1)N/N=C/c1ccc(Cl)cc1	0%	-44	45µM*	-6
CSc1cccc(NC(=S)NN/C(=N/S(=O)(=O)c2ccccc2)N2CCCC2)c1	x	x	45µM*	x
O=C(Oc1cc(-c2ccccc2)no1)c1ccc(Cl)cc1	x	3	32µM*	-5
COc1ccc(NC(C)=O)c(NC(=O)CSc2nc3ccccc3o2)c1	x	x	-17%	x
S=c1[nH]c(-c2ccccc2)cn1/N=C/c1ccc(Br)cc1	0%	12	40µM*	-8
CCC(=O)N1CCN(c2ccnc3cc(Cl)ccc23)CC1	-7%	-11	0%	8
CCc1ccc(-c2nn(C)c(=O)c3c2CCCC3)cc1S(=O)(=O)Nc1cccc(C(C)=O)c1	x	x	-3%	x
O=C(Cn1cnc(S(=O)(=O)N2CCCC2)c1)Nc1ccc(-c2ccno2)cc1	x	x	-2%	x
